The list is a sample of the results.
aSyn 5UTR act = Activators via SNCA 5'UTR binding, MLPCN. alpha-synuclein 5'UTR reporter, activators screen. activity score, % (tested at 7.5 µM), hits read low. 300,000 tested, 7.1% active. AID 1814, 2009; in the data active = activity score below about -60%
Active calls of the source: *.

SMILES | aSyn 5UTR act
COCOc1ccc(-c2cc(=O)c3c(OCOC)cc(OCOC)cc3o2)cc1 | -125*
S=c1[nH]c(-c2ccccc2)cn1/N=C/c1ccccc1Br | -83*
CC(C)=CCc1c(O)cc2c(=O)c3ccc(O)cc3oc2c1O | -141*
COc1ccc(N2C(=O)CC(Sc3nc(C)cc(C)c3C#N)C2=O)cc1 (stereo not drawn) | -87*
O=C(NNC(=O)c1ccc(F)cc1F)c1ccc2c(c1)OCO2 | -90*
N#Cc1c(NC(=O)C2CC2)sc2c1CCCCC2 | -119*
CCOC(=O)c1sc(N)c(C(=O)OCC)c1C | -65*
COc1ccc(-n2ncc3c(NCCCN4CCOCC4)ncnc32)cc1 | -120*
Cn1cccc1C(=O)C(=O)Nc1ccc(F)c(F)c1 | -176*
O=c1cc(-c2ccccc2)[nH]c2ccccc12 | 68
O=C(NCCSc1ccccc1)c1cccnc1 | -100*
CC(=O)c1csc(Nc2ccccc2Cl)n1 | -121*
CCCCCCCCC[n+]1cccc2c3ccccc3ccc21 | 69
Cc1ccc(N(C(=O)c2cc3ccccc3oc2=O)C2C=CS(=O)(=O)C2)cc1 (stereo not drawn) | -107*
Nc1ccc2nn(-c3ccc(F)cc3)nc2c1 | -108*
CCOCC(=O)Nc1nc2ccc(OC)cc2s1 | -89*
CCn1c(CCc2ccccc2)nc2ccccc21 | -76*
COC(=O)c1cccc(NC(=O)Nc2ccccc2OC)c1 | -65*
O=C(CSc1ncn[nH]1)Nc1nnc(-c2ccccc2)s1 | -74*
COC(=O)Nc1ccc(OCc2ccccc2)cc1 | -112*
O=C(Nc1ccc(Br)cc1)c1cnccn1 | -94*
O=C(/C=C/c1ccc([N+](=O)[O-])s1)N1CCCC1 | -102*
Fc1ccc(N/N=C/c2ccncc2)c(F)c1 | -177*
Cc1cc(C)c(C(CC(=O)c2cccs2)C(C#N)C#N)c(C)c1 (stereo not drawn) | -189*
CCCCc1ccc(-c2nc(-c3ccncc3)no2)cc1 | 91
SMILES | aSyn 5UTR act
CN(C)c1ccc(-c2nn3c(-c4ccccc4Cl)nnc3s2)cc1 | 82
COc1cc(NC(=O)C(C)C)ccc1NC(=O)c1ccco1 | -92*
COc1ccc(NC2CC(=O)N(C(C)C)C2=O)cc1 (stereo not drawn) | -150*
O=C(Nc1ccccc1)N1CCc2ccccc21 | -117*
Cc1ccc(/C=C/C(=O)c2ccc(O)cc2)cc1 | -309*
COc1ccc(-n2nc3cc(C)c(NC(=S)NC(=O)c4ccccc4C)cc3n2)cc1 | -173*
CC1CCCCN1C(=S)NCCc1ccccc1 (stereo not drawn) | -93*
COc1ccc(/C=C/c2n[nH]c(=O)c(C#N)c2C)cc1 | -71*
Cc1occc1C(=O)Nc1sc2c(c1C(N)=O)CCCCC2 | -176*
C=CCSc1nn2c(=O)c3ccccc3nc2s1 | -119*
O=C(Nc1ccc2nc(-c3ccco3)c(-c3ccco3)nc2c1)NC1CC1 | -65*
Cn1c(/C=C/c2ccc(Br)cc2)c([N+](=O)[O-])c(=O)n(C)c1=O | -199*
CCOC(=O)c1sc(NC(=O)c2ccc(OC)cc2)nc1C | -109*
COCCn1c(SCc2nc3ccccc3s2)nc2ccccc21 | -144*
CC(C)CNC(=S)NC1CC2CCCC(C1)N2C1CCCCC1 (stereo not drawn) | -107*
Cn1c(=N)n(CC(=O)c2ccc(F)cc2)c2ccccc21 | 76
O=C(c1ccc(F)cc1)c1ccc(-c2ccc(F)cc2)nc1 | -141*
Cc1nnc(N/N=C\c2ccc(-c3ccccc3[N+](=O)[O-])o2)n1N | -75*
Cn1nnnc1SCC(=O)c1ccc2c(c1)OCCO2 | -67*
CCc1ccc(NC(=O)c2cccnc2)cc1 | -79*
Cc1ccnc(NC(=O)c2cc3ccccc3o2)c1 | 97
COc1ccc(C(=O)NNC(=O)c2cccc(F)c2)cc1 | -82*
COc1ccc(-n2ncc3c(NCc4cccs4)ncnc32)cc1 | -171*
Cn1c(-c2cc3ccccc3oc2=O)nc2ccccc21 | -97*
O=C(NCC(O)c1ccccc1)c1ccccc1 (stereo not drawn) | -80*
SMILES | aSyn 5UTR act
COc1cc(NC(=O)c2ccccc2Cl)ccc1NC(=O)c1cccs1 | -143*
Cc1ccc(NC(=O)Nc2ccon2)cc1 | -102*
Cc1sc(NC(=O)c2ccco2)nc1-c1ccccc1 | -95*
Clc1nc(-c2ccccc2)ncc1Oc1ccccc1 | -64*
CCCOc1ccc(/C=N/NC(=S)Nc2ccccc2[N+](=O)[O-])c(O)c1 | 101
Cc1ccc(NC(=O)/C=C/c2ccc([N+](=O)[O-])s2)c(C)c1 | -93*
O=C(NC(=S)NNC(=O)[C@H]1C[C@@H]1c1ccccc1)c1cccc(F)c1 | 67

Source: PubChem BioAssay (Broad Institute)
